Source: ChEMBL document CHEMBL2218924, “A broad activity screen in support of a chemogenomic map for kinase signalling research and drug discovery” (Biochem J, 2013)

What follows are molecules tested against MAP kinase-interacting serine/threonine-protein kinase 2 (Homo sapiens) (UniProt Q9HBH9). Conditions: at 10 µM.
MAP kinase-interacting serine/threonine-protein kinase 2 (Homo sapiens), sequence (Q9HBH9 whole entry, looked up): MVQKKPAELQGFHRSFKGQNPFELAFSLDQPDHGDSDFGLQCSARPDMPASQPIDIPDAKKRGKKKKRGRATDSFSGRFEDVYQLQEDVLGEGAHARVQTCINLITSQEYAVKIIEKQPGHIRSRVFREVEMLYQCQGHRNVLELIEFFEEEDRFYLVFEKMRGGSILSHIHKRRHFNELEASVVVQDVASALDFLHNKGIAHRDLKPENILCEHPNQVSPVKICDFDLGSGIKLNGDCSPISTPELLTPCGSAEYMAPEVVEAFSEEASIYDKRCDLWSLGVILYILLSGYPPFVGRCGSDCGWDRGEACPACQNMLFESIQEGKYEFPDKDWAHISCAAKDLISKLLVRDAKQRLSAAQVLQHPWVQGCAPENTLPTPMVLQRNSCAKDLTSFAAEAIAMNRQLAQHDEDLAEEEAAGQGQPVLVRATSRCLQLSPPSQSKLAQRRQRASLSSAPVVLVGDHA
For c1cc(-c2cnn3cc(-c4ccc(OCCN5CCCCC5)cc4)cnc23)ccn1, the residual activity was 24%. Work on O=[N+]([O-])/C=C/c1ccc2c(c1)OCO2 yielded a residual activity of 105%. With COc1ccc2c(c[n+](C)c3c4cc5c(cc4ccc23)OCO5)c1OC the residual activity was 82%. COc1cc(OC)c(/C=C2\C(=O)Nc3ccccc32)c(OC)c1 gave a residual activity of 96%. O=C1Nc2ccc3ncsc3c2/C1=C/c1c[nH]cn1 showed a residual activity of 4%. In the case of O=c1[nH]c2ccccc2n1C1CCN(Cc2ccc(-c3nc4cc5[nH]cnc5cc4nc3-c3ccccc3)cc2)CC1, the residual activity is reported as 67%. In the case of COc1ccc2c(c1)/C(=C/c1cnc[nH]1)C(=O)N2, the residual activity is reported as 40%. With CCn1cnc2c(Nc3cccc(Cl)c3)nc(N[C@@H]3CCCC[C@@H]3N)nc21 the residual activity was 70%. O=C1c2ccccc2-c2nc3nnnn3nc21 was tested, and the residual activity was 75%. Molecule CC(C)[C@H](CO)Nc1nc(Nc2cccc(Cl)c2)c2ncn(C(C)C)c2n1 has a residual activity of 98%. With COC(=O)[C@@]1(O)C[C@H]2O[C@]1(C)n1c3ccccc3c3c4c(c5c6ccccc6n2c5c31)C(=O)NC4 the residual activity was 0%. In the case of CCc1nc(-c2ccc(OC)cc2)[nH]c1-c1ccncc1, the residual activity is reported as 59%. COc1cc2ncnc(Nc3ccc(OCc4ccccc4)cc3)c2cc1OC gave a residual activity of 68%. O=C1NC(=O)c2c1c1c3ccccc3n3c1c1c2c2ccccc2n1C1CCC3O1 showed a residual activity of 95%. In the case of C[S+]([O-])c1ccc(-c2nc(-c3ccc(F)cc3)c(-c3ccncc3)[nH]2)cc1 (stereo not drawn), the residual activity is reported as 87%.

The molecules below were run against T1, Muscle, skeletal receptor tyrosine-protein kinase (Homo sapiens) (UniProt O15146). Conditions: at 1 µM.
T1 sequence (whole entry): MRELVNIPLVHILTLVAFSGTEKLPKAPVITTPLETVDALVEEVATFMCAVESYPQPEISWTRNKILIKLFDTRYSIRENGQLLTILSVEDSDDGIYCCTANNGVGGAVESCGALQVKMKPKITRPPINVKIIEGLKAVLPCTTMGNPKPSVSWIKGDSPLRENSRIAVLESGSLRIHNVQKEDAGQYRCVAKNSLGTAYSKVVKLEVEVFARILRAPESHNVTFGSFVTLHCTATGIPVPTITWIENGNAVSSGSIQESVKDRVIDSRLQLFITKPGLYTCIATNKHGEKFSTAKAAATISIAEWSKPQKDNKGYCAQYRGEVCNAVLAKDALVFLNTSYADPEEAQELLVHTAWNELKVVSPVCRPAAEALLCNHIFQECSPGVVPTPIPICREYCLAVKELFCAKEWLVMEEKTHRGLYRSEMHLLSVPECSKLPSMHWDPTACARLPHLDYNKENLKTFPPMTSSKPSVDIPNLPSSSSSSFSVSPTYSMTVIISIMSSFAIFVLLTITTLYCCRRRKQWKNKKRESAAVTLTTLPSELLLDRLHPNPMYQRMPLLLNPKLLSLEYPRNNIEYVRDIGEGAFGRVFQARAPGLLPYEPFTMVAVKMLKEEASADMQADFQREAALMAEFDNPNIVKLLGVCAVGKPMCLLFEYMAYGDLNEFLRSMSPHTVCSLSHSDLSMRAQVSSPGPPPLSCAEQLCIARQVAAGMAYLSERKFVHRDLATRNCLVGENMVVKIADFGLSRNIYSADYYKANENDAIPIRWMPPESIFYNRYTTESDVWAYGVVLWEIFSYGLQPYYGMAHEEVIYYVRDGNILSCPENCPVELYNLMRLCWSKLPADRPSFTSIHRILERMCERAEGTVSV
Molecule c1cc(-c2cnn3cc(-c4ccc(OCCN5CCCCC5)cc4)cnc23)ccn1 has a residual activity of 18%. Molecule O=[N+]([O-])/C=C/c1ccc2c(c1)OCO2 has a residual activity of 127%. COc1cc(OC)c(/C=C2\C(=O)Nc3ccccc32)c(OC)c1 was tested, and the residual activity was 88%. Work on CC(C)(C)c1cc(C=C(C#N)C#N)cc(Br)c1O yielded a residual activity of 121%. O=C1Nc2ccc3ncsc3c2/C1=C/c1c[nH]cn1 gave a residual activity of 53%. Work on O=c1[nH]c2ccccc2n1C1CCN(Cc2ccc(-c3nc4cc5[nH]cnc5cc4nc3-c3ccccc3)cc2)CC1 yielded a residual activity of 105%. COc1ccc2c(c1)/C(=C/c1cnc[nH]1)C(=O)N2 showed a residual activity of 80%. Work on CCn1cnc2c(Nc3cccc(Cl)c3)nc(N[C@@H]3CCCC[C@@H]3N)nc21 yielded a residual activity of 61%. In the case of O=C1c2ccccc2-c2nc3nnnn3nc21, the residual activity is reported as 131%. Work on N/C(=N\[N+](=O)[O-])N/N=C\c1ccc(-c2cccc([N+](=O)[O-])c2)o1 yielded a residual activity of 93%. With CC(C)[C@H](CO)Nc1nc(Nc2cccc(Cl)c2)c2ncn(C(C)C)c2n1 the residual activity was 48%. With COC(=O)[C@@]1(O)C[C@H]2O[C@]1(C)n1c3ccccc3c3c4c(c5c6ccccc6n2c5c31)C(=O)NC4 the residual activity was 18%. Work on CCc1nc(-c2ccc(OC)cc2)[nH]c1-c1ccncc1 yielded a residual activity of 117%. With COc1cc2ncnc(Nc3ccc(OCc4ccccc4)cc3)c2cc1OC the residual activity was 118%. With C[S+]([O-])c1ccc(-c2nc(-c3ccc(F)cc3)c(-c3ccncc3)[nH]2)cc1 (stereo not drawn) the residual activity was 143%.

These molecules were tested against T1, Muscle, skeletal receptor tyrosine-protein kinase (Homo sapiens). Conditions: at 10 µM.
Molecule c1cc(-c2cnn3cc(-c4ccc(OCCN5CCCCC5)cc4)cnc23)ccn1 has a residual activity of 1%. Molecule O=[N+]([O-])/C=C/c1ccc2c(c1)OCO2 has a residual activity of 114%. COc1ccc2c(c[n+](C)c3c4cc5c(cc4ccc23)OCO5)c1OC gave a residual activity of 95%. COc1cc(OC)c(/C=C2\C(=O)Nc3ccccc32)c(OC)c1 was tested, and the residual activity was 78%. Molecule CC(C)(C)c1cc(C=C(C#N)C#N)cc(Br)c1O has a residual activity of 72%. Molecule O=C1Nc2ccc3ncsc3c2/C1=C/c1c[nH]cn1 has a residual activity of 11%. O=c1[nH]c2ccccc2n1C1CCN(Cc2ccc(-c3nc4cc5[nH]cnc5cc4nc3-c3ccccc3)cc2)CC1 showed a residual activity of 84%. Work on COc1ccc2c(c1)/C(=C/c1cnc[nH]1)C(=O)N2 yielded a residual activity of 27%. For CCn1cnc2c(Nc3cccc(Cl)c3)nc(N[C@@H]3CCCC[C@@H]3N)nc21, the residual activity was 13%. Molecule O=C1c2ccccc2-c2nc3nnnn3nc21 has a residual activity of 105%. With N/C(=N\[N+](=O)[O-])N/N=C\c1ccc(-c2cccc([N+](=O)[O-])c2)o1 the residual activity was 91%. CC(C)[C@H](CO)Nc1nc(Nc2cccc(Cl)c2)c2ncn(C(C)C)c2n1 gave a residual activity of 5%. Molecule COC(=O)[C@@]1(O)C[C@H]2O[C@]1(C)n1c3ccccc3c3c4c(c5c6ccccc6n2c5c31)C(=O)NC4 has a residual activity of 2%. Work on CCc1nc(-c2ccc(OC)cc2)[nH]c1-c1ccncc1 yielded a residual activity of 76%. Work on COc1cc2ncnc(Nc3ccc(OCc4ccccc4)cc3)c2cc1OC yielded a residual activity of 77%. C[S+]([O-])c1ccc(-c2nc(-c3ccc(F)cc3)c(-c3ccncc3)[nH]2)cc1 (stereo not drawn) was tested, and the residual activity was 95%.

The molecules below were run against T2, Serine/threonine-protein kinase Nek11 (Homo sapiens) (UniProt Q8NG66). Conditions: at 1 µM.
T2 sequence (whole entry): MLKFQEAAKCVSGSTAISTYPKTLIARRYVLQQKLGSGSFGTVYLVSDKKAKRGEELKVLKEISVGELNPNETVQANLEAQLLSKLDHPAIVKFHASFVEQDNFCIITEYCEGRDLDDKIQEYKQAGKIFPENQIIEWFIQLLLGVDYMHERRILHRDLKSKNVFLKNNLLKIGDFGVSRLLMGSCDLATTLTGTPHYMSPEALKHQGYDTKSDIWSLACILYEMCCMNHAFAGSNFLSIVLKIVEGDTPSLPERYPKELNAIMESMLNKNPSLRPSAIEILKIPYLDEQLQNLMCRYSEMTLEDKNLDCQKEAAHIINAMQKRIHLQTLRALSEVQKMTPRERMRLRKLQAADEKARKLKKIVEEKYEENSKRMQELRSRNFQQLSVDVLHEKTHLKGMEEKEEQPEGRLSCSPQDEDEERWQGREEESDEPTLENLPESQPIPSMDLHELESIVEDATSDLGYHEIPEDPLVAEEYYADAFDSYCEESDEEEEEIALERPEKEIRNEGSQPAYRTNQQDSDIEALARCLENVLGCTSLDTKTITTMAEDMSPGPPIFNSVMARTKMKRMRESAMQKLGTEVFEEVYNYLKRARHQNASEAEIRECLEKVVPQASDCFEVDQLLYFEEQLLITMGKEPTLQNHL
For O=[N+]([O-])/C=C/c1ccc2c(c1)OCO2, the residual activity was 90%. Molecule COc1cc(OC)c(/C=C2\C(=O)Nc3ccccc32)c(OC)c1 has a residual activity of 43%. O=C1Nc2ccc3ncsc3c2/C1=C/c1c[nH]cn1 was tested, and the residual activity was 50%. In the case of O=c1[nH]c2ccccc2n1C1CCN(Cc2ccc(-c3nc4cc5[nH]cnc5cc4nc3-c3ccccc3)cc2)CC1, the residual activity is reported as 75%. CCn1cnc2c(Nc3cccc(Cl)c3)nc(N[C@@H]3CCCC[C@@H]3N)nc21 was tested, and the residual activity was 68%. For N/C(=N\[N+](=O)[O-])N/N=C\c1ccc(-c2cccc([N+](=O)[O-])c2)o1, the residual activity was 73%. Work on CC(C)[C@H](CO)Nc1nc(Nc2cccc(Cl)c2)c2ncn(C(C)C)c2n1 yielded a residual activity of 59%. COC(=O)[C@@]1(O)C[C@H]2O[C@]1(C)n1c3ccccc3c3c4c(c5c6ccccc6n2c5c31)C(=O)NC4 gave a residual activity of 34%. Molecule CCc1nc(-c2ccc(OC)cc2)[nH]c1-c1ccncc1 has a residual activity of 62%. COc1cc2ncnc(Nc3ccc(OCc4ccccc4)cc3)c2cc1OC was tested, and the residual activity was 99%. O=C1NC(=O)c2c1c1c3ccccc3n3c1c1c2c2ccccc2n1C1CCC3O1 showed a residual activity of 91%. Molecule C[S+]([O-])c1ccc(-c2nc(-c3ccc(F)cc3)c(-c3ccncc3)[nH]2)cc1 (stereo not drawn) has a residual activity of 90%.
